Out of some 340,000 compounds screened, about 2,100 (0.62%) were called active.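 The calls were made as follows: active = first-screen hits whose inhibition reached a set limit at any dose in the follow-up dose series; inconclusive = inhibition above the set first-screen limit but never retested; inactive = the rest.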 A selection follows. Entries with a potency or affinity are not part of this list.
These compounds were tested against Rac GTPase-activating protein 1 (Homo sapiens) (UniProt Q9H0H5) (assay: MgcRacGAP GTPase-activating activity inhibitors, confirmation, biochemical, ADP Hunter fluorescence, primary and confirmatory (AID 624330;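 also: fluorescence reports GDP produced by GAP-driven GTP hydrolysis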)). Details: MgcRacGAP-stimulated Rac1 GTP hydrolysis, at 30 µM, stronger effect = higher value, GST-tagged Rac1 F28L mutant substrate.
Rac GTPase-activating protein 1 (Homo sapiens), sequence (Q9H0H5 whole entry, looked up): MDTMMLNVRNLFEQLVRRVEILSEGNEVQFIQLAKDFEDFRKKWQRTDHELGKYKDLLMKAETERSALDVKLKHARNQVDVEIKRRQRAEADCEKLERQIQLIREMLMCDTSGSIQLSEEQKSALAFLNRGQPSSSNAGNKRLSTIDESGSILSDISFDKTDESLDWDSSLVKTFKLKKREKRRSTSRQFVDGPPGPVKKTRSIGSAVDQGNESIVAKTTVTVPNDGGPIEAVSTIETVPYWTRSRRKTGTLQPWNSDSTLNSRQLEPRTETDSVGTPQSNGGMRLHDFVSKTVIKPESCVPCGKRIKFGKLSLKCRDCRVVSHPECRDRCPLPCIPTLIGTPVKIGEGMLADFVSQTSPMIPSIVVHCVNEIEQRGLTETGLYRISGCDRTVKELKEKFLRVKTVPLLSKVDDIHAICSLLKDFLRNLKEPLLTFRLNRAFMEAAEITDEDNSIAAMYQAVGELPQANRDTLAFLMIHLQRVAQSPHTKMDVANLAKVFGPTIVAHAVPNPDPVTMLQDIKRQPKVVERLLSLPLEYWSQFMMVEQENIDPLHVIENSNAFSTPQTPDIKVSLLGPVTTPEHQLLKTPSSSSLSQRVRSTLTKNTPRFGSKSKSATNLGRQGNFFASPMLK

inhibition, inactive:
CCc1cc2c(SCC(=O)NC3CCCC3)ncnc2s1 6.67%
COc1cccc(NC(=O)[C@@H]2CCC(=O)N2C2OC(=O)c3ccccc32)c1 (stereo not given in full) -0.84%
CC(=O)Nc1ccc(NC(=O)Cn2cnc(S(=O)(=O)N3CCOCC3)c2)cc1 -16.8%
Cc1ccc(CSCC(=O)NCCc2ccccc2)cc1 -4.12%
Cc1ccc(CCNC(=O)CSCc2ccc(F)cc2)cc1 8.48%
Cc1ccc(CNC(=O)CSCc2ccccc2)cc1 10.2%
Cc1ccc(CSCCNC(=O)CSCc2ccc([N+](=O)[O-])cc2)cc1 6.03%
CC1=C(C#N)C(c2ccc(O)cc2)C(C#N)=C(C)N1 11.8%
CCOc1ccc(NC(=O)CN2CCN(CC(=O)Nc3ccc(C(=O)OC)cc3)CC2)cc1 6.74%
C/C(=N\NC(=O)Cn1nc(C)c([N+](=O)[O-])c1C)c1ccc(Cl)s1 5.29%
COC(=O)c1scc2c(=O)cc(C(F)(F)F)[nH]c12 6.18%
Cc1cc(OCC(=O)N(C(C)C)C(C)C)cc(C)c1Br 7.37%
COc1cc(/C=N/N2CCN(Cc3ccc(C)cc3)CC2)cc(OC)c1O 25.8%
COc1ccc(/C=N/N2CCN(c3ccccc3OC)CC2)cc1Br 5.46%
COc1ccccc1N1CCN(/N=C(\C)c2ccc(O)cc2)CC1 8.49%
COc1ccc(/C=N/N2CCN(C)CC2)cc1OC 4.11%
CC(=O)Oc1ccc(/C(C)=N/N2CCN(Cc3ccc(C)cc3)CC2)cc1 -1.21%
COc1ccccc1N1CCN(/N=C(\C)c2ccccc2O)CC1 9.26%
COc1ccc(/C=N/N2CCN(c3ccccc3OC)CC2)cc1OC 1.46%
COc1ccc(/C=N/N2CCOCC2)cc1O 6.98%
COc1ccc(-c2cc([C@H]3[C@H]4C=CC[C@@H](C)[C@@H]4C(=O)N3Cc3ccccc3)ccc2F)cc1 4.49%
CCC(C)N(C(=O)COC(=O)c1ccc(=O)n(Cc2ccccc2)n1)C1CCS(=O)(=O)C1 (stereo not given) 2.85%
CSc1nc(C(=O)N2CCc3c([nH]c4ccccc34)C2c2ccccn2)cs1 (stereo not given) 3.69%
CCCCNC(=O)Cn1c(=O)c2c(ncn2CCC(C)C)n(Cc2ccccc2)c1=O 6.76%
CCOC(=O)/C=C1\SCC(=O)N1CC(=O)NC(c1ccccc1)c1ccccc1 5.26%
CN(CC(=O)Nc1cccc(F)c1)C(=O)CSc1ccccc1 1.63%
COc1ccccc1N1CCN(/N=C/c2cc(OC)c(OC)c(OC)c2)CC1 -2.37%
COc1ccccc1N1CCN(/N=C/c2cccc(O)c2)CC1 10.5%
COc1ccccc1N1CCN(/N=C\c2ccccc2)CC1 -17.8%
COc1ccccc1N1CCN(/N=C/c2cccc(OC)c2O)CC1 -28.4%
CC1CCCCC1NC(=O)CSc1nnc(CC(=O)Nc2ccccc2F)n1C (stereo not given) 5.96%
O=C(C[C@@H]1C/C=C/CC[C@@H](Cc2ccc(F)cc2)C(=O)OCCNC1=O)N[C@H](CO)Cc1ccccc1 3.03%
COCC1CCN(Cc2cn(C)nc2-c2cccc(Cl)c2)C1 (stereo not given) 1.3%
O=C(CCc1nnc2ccc(NCc3ccc(F)cc3)nn12)NC1CCCC1 12.4%
c1ccc(CNCc2ccc3c(c2)OCO3)nc1 4.13%
CC(C)C(=O)N(Cc1ccc2c(c1)OCO2)Cc1ccccn1 7.22%
O=C(CN1CCCc2ccccc21)Nc1cccc(S(=O)(=O)N2CCCC2)c1 9.73%
CNCc1c(C)nn(-c2ccccc2)c1C 8.94%
CCn1ccnc1CN(C)Cc1nc(-c2ccccc2)no1 -3.37%
CC(=O)Nc1ccc(NC(=O)CSCc2ccccc2Cl)cc1 10.3%
C/C(=N\NC(=O)CSCc1ccccc1Cl)c1cccc(NC(=O)c2ccccc2)c1 4.95%
Cc1ccccc1Nc1nc(N)nc(COC(=O)c2ccc3c(c2)OCCO3)n1 12.6%
O=C(Nc1ccccc1C(=O)Nc1ccc(F)cc1)c1ccco1 6.4%
CCOc1ccc(S(=O)(=O)N2CCN(C(=O)c3ccc(C)c(S(=O)(=O)N4CCOCC4)c3)CC2)cc1 5.86%
COc1ccc(CN2CCN(C(=O)CC(C)C)CC2)cc1Br 26.2%
COc1ccc(C(=O)N2CCN(C(=O)CC(C)C)CC2)cc1OC -1.21%
COc1ccc(C(=O)N2CCN(Cc3cc(OC)c(O)c(OC)c3)CC2)cc1OC 18.5%
COc1cc(OC)c(OC)cc1CN1CCN(C(=O)CC(C)C)CC1 12.8%
CCOc1cc(CN2CCCCCC2)ccc1OC 25.5%
COc1ccc(CN2CCN(C(=O)CC(C)C)CC2)cc1 26.1%
C=CCN1C(=O)c2ccc(C(=O)N(C)CC(=O)Nc3ccccc3Cl)cc2C1=O -7.53%
CCOC(=O)c1ccc(NC(=O)c2nc[nH]c2C(=O)NCCCNC(=O)c2[nH]cnc2C(=O)Nc2ccc(C(=O)OCC)cc2)cc1 -0.79%
COc1ccc(N=Cc2c(O)c3ccccc3oc2=O)cc1 10.7%
COC(=O)c1ccccc1NC(=S)NC(=O)COc1ccccc1Cl 2.61%
CCOc1ccc(-n2c(-c3ccco3)n[nH]c2=S)cc1 15.8%
O=C(COC(=O)c1cccs1)NCCc1ccc(F)cc1 4.76%
CC1CC(C)(C)N(C(=O)CN2C(=O)CCC2=O)c2ccccc21 (stereo not given) -0.11%
CN1CCN(CC(=O)N2c3ccccc3C(C)(c3ccccc3)CC2(C)C)CC1 (stereo not given) 10.3%
Cc1ccc2c(c1)C(C)CC(C)(C)N2C(=O)NC1CCCCC1 (stereo not given) 3.06%
CC1CC(C)(C)N(C(=O)CN2C(=O)c3ccccc3C2=O)c2ccccc21 (stereo not given) 2.35%
CCN(CC)C(=O)[C@H]1C[C@H](CC(=O)NCCCN(C)C)C(=O)N2CCc3c([nH]c4ccc(Cl)cc34)[C@]12C 4.62%
O=C(NCc1ccccn1)C12CC3CC(CC(C3)C1)C2 3.08%
O=C(NCc1ccccn1)NC12CC3CC(CC(C3)C1)C2 1.18%
COc1cc(OC)c(OC)cc1/C=C1/C(=O)N=C(N)N1C 0.61%
CC(NC(=O)/C=C/c1ccco1)c1nc2ccccc2n1Cc1ccccc1F (stereo not given) -6.08%
O=c1c(-c2ccco2)[n+]([O-])c2ccccc2n1OCc1ccccc1 2.31%
Cc1c(Cl)cccc1NC(=O)CNCc1ccccc1F 5.19%
O=C(CNCc1ccccc1Cl)Nc1ccccc1N1CCCCC1 28.3%
CCCCn1c(N)c(N(CCOC)C(=O)CSCc2ccc(C)cc2)c(=O)[nH]c1=O 3.5%
Cc1ccc(NC(=O)CN(C)S(=O)(=O)c2cccs2)cc1C 2.54%
CCN=C1S/C(=C\c2sccc2C)C(=O)N1CC 8.79%
CC(C(=O)Nc1ccc2c(c1)OCO2)N(C)CC(=O)Nc1ccccc1Cl (stereo not given) 6.56%
CSc1ccccc1C(=O)NCc1ccc2c(c1)OCO2 3.84%
COc1ccc2c(c1)[nH]c1c(=O)n(/N=C/c3ccc(OC)c(COc4ccccn4)c3)cnc12 6.37%
CC(C)N1C(=O)S/C(=C/c2ccc(Sc3nc4ccccc4[nH]3)o2)C1=O 12.6%
CC(C)N1C(=O)S/C(=C\c2ccc(-c3ccc(Cl)c(C(=O)O)c3)o2)C1=O 14.4%
CCc1nc2ccccc2c(=O)n1NC(=O)c1c(O)c2ccccc2n(CC)c1=O 11.3%
CCn1c(COc2ccc(Cl)cc2)nnc1SCC(=O)Nc1ccc2c(c1)OCCO2 9.81%
COc1ccc(/C=C2\SC(c3ccc(C)cc3)=NC2=O)cc1OC -0.09%
COc1cc(/C=C2\SC(N)=NC2=O)ccc1OCC(=O)Nc1ccccc1C 1.31%
O=C(CN1C(=O)S/C(=C\c2ccc(O)cc2)C1=O)c1ccccc1 2.23%
COc1ccc(C2=NN(c3ccccc3)C(=O)/C2=C\c2ccc(O)c(OC)c2)cc1 4.88%
NC1=NC(=O)C(=Cc2ccccc2)S1 -0.93%
COc1ccc(/C=C2\SC(N)=NC2=O)cc1 3.78%
COc1ccc(/C=C2/SC(c3ccc(C)cc3)=NC2=O)cc1OC 11.7%
COc1cc(/C=C2/SC(=S)N(Cc3ccccc3)C2=O)ccc1O 11.1%
COc1ccc(N2CC(C(=O)Nc3nnc(SCC(=O)N4CCOCC4)s3)CC2=O)cc1 (stereo not given) 10.3%
CCCn1c(SCC(=O)Nc2cc(Cl)ccc2OC)nc(O)cc1=O 4.2%
CCOC(=O)C(CC)Sc1nc2c(c(=O)[nH]c(=O)n2C)n1C/C=C(/C)Cl (stereo not given) 13.4%
CCc1cccc(NC(=O)CSc2nnc(Cc3ccc(OC)cc3)c(=O)[nH]2)c1 6.26%
CC(=O)c1cccc(Nc2cc(C)nc3c(C)cc(C)cc23)c1 11%
CC(=O)Nc1cccc2c1C(=O)N(c1ccccc1C)C2=O 9.72%
Cc1ccnc(NC(=O)Cn2c(=O)oc3ccccc32)c1 6.21%
Cn1cccc1/C=C1\SC(=O)N(c2ccc(O)cc2)C1=O 0.13%
Cc1ccc(NC(=O)CN2C(=O)S/C(=C\c3cccn3C)C2=O)cc1 2.72%
